Measurements reported in ChEMBL document CHEMBL3433997, “St. Jude Leishmania screening dataset” (2016).

Experiments:
Type in all cases: functional
[1] = biological target: Solute carrier family 2, facilitated glucose transporter member 1 (Homo sapiens) (UniProt P11166); experiment: ST_JUDE_LEISH: Cytotoxicity at 2uM final concentration against transgenic Leishmania Mexicana promastigotes LmGLUT1 that are glucose transport deficient and complemented with the human glucose transporter GLUT1. Activity is measured by DNA content using SYBR green in vitro
Solute carrier family 2, facilitated glucose transporter member 1 (Homo sapiens), sequence (P11166 whole entry): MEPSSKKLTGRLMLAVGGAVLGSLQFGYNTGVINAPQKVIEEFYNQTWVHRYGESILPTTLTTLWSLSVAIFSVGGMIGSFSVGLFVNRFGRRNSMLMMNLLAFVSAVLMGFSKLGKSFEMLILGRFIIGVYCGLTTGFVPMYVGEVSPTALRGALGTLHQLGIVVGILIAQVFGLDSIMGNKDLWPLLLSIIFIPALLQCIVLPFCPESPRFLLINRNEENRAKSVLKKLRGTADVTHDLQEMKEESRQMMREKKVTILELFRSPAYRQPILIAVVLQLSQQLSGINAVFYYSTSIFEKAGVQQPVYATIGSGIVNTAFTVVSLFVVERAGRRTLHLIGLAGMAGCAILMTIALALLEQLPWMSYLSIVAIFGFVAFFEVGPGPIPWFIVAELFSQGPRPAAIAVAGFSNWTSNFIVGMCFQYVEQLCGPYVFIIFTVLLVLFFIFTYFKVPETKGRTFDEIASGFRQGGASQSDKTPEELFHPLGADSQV

[2] = biological target: Hexose transporter 1 (Plasmodium falciparum) (UniProt O97467); experiment: ST_JUDE_LEISH: Cytotoxicity at 2uM final concentration against transgenic Leishmania Mexicana promastigotes LmPfHT that are glucose transport deficient and complemented with the Plasmodium falciparum hexose transporter. Activity is measured by DNA content using SYBR green in vitro
[3] = biological target: Glucose transporter (Leishmania mexicana) (UniProt O61059); experiment: ST_JUDE_LEISH: Cytotoxicity at 2uM final concentration against transgenic Leishmania Mexicana promastigotes LmGT2 that are glucose transport deficient and complemented with the L. Mexicana glucose transporter 2. Activity is measured by DNA content using SYBR green in vitro

Row | SMILES | inhibition [1] [%] | inhibition [2] [%] | inhibition [3] [%]
1 | O=C(NCCOc1ccccc1)[C@H](Cc1ccccc1)Nc1ccnc(NCC2CCCCC2)n1 | 2.23 | 1.21 | 0.92
2 | COc1cc(C2Nc3ccc4ccccc4c3C3=C2C(=O)CC(C)(C)C3)ccc1Oc1ccc([N+](=O)[O-])cc1C#N (configuration not stated) | 4.18 | 4.07 | -0.66
3 | Cc1cccc(-c2ccc3c(c2)CC(NCc2cccc(-n4ccnc4)c2)C3)c1 (configuration not stated) | 31.8 | 41.4 | 26.6
4 | Cc1nnsc1C(=O)Nc1cccc(-c2csc(-c3nc4ccccc4[nH]3)c2)c1 | 2.53 | 3.19 | 1.45
5 | CS(=O)(=O)NCCCNCc1ccc(-c2ccc(-c3nc4cc(C(F)(F)F)ccc4[nH]3)cc2)cc1 | 2.14 | 2.39 | 1.11
6 | N=C(N)NN=C1C=Cc2cccc3cccc1c23 | -1.8 | 2.26 | -2.92
7 | CCC(CCON1C(N)=NC(N)=NC1(C)C)c1ccc(Cl)cc1 (configuration not stated) | 4.18 | 1.03 | 2.41
8 | COc1cccc(CC(=O)N2CCC(n3c(C)nc4ccc(F)cc43)CC2)c1 | 2.08 | 4.64 | 2.33
9 | COc1ccc(-c2ccc(NC(=O)c3cccc(Cl)c3)cc2)cc1CN1CCN(C)CC1 | 6.52 | 4.97 | 3.15
10 | CCNc1nc(OCC(F)(F)F)nc(N(c2ccccc2)c2ccccc2)n1 | 0.4 | 1.48 | 1.04
11 | CC(Cc1ccc(OCCN2CCN(c3ccccc3)CC2)cc1)NCC(O)c1cccc(Cl)c1F (configuration not stated) | 2.22 | 0.09 | 1.85
12 | O=C(Nc1ccc(N2CCCN(Cc3cccc(F)c3)CC2)cc1)c1ccc(F)cc1 | 4.73 | 5.55 | 5.51
13 | O=C(Nc1ccc(Cl)c(Cl)c1)Nc1ccc(F)c([N+](=O)[O-])c1 | -2.06 | 0.4 | -2.36
14 | O=C(Nc1ccc(Cn2ncc(N3CCCNCC3)c(Cl)c2=O)cc1)Nc1cccc(C(F)(F)F)c1 | 0.62 | 1.58 | -2.08
